Assay results reported in PubChem BioAssay (NCI).
This is part of a sample that, as a whole, favours compounds with a hit. Of some 83,000 tested, about 20% had one in any assay.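 A percent growth of 40 corresponds to 60% growth inhibition; 0 means no net growth; -100 means all cells died. Active threshold: below 10.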 Values without a mark were called inactive. The source made the active and inactive calls.

How the values were obtained:
Experiment in all cases: NCI-60 one-dose screen, 48 h (100 = growth as untreated, 0 = no growth, -100 = all killed)
Details in all cases: 10 µM unless noted
SR leukemia = system: SR leukemia
RPMI-8226 leukemia = system: RPMI-8226 leukemia
OVCAR-5 ovarian = system: OVCAR-5 ovarian
OVCAR-4 ovarian = system: OVCAR-4 ovarian
SK-OV-3 ovarian = system: SK-OV-3 ovarian
IGROV1 ovarian = system: IGROV1 ovarian
OVCAR-3 ovarian = system: OVCAR-3 ovarian
HS 578T breast = system: HS 578T breast
NCI/ADR-RES ovarian = system: NCI/ADR-RES ovarian
T-47D breast = system: T-47D breast
BT-549 breast = system: BT-549 breast
MDA-MB-435 melanoma = system: MDA-MB-435 melanoma
SW-620 colon = system: SW-620 colon
MCF7 breast = system: MCF7 breast
HCT-116 colon = system: HCT-116 colon
HCC-2998 colon = system: HCC-2998 colon
KM12 colon = system: KM12 colon
OVCAR-8 ovarian = system: OVCAR-8 ovarian

SMILES | growth (SR leukemia) | growth (RPMI-8226 leukemia) | growth (OVCAR-5 ovarian) | growth (OVCAR-4 ovarian) | growth (SK-OV-3 ovarian) | growth (IGROV1 ovarian) | growth (OVCAR-3 ovarian) | growth (HS 578T breast) | growth (NCI/ADR-RES ovarian) | growth (T-47D breast) | growth (BT-549 breast) | growth (MDA-MB-435 melanoma) | growth (SW-620 colon) | growth (MCF7 breast) | growth (HCT-116 colon) | growth (HCC-2998 colon) | growth (KM12 colon) | growth (OVCAR-8 ovarian)
C#CCOc1ccc(/C=N\Nc2nc(-c3ccc(C)cc3)cs2)cc1OC | 83.2% | 68.3% | 96.8% | 76.8% | 87.6% | 92.3% | 99.3% | 111% | 96.2% | 61.7% | 80.7% | 91.6% | 95.4% | 62.5% | 88% | 101% | 85.6% | 
CC(=O)C1=C(C)NC(NNC(N)=S)=NC1c1ccccc1 (stereo not drawn) | 112% |  | 90% | 78% | 104% | 77.9% | 111% | 103% | 108% | 103% | 92.2% | 99.2% | 96.8% | 101% | 94.9% | 103% | 102% | 107%
COc1cc(Cn2cc3c(c2)-c2onc(CN4CCOCC4)c2CC3)cc(OC)c1OC | 114% | 91% | 95% | 74% | 106% | 99.8% | 113% | 110% | 100% | 79.3% | 96.7% |  | 112% | 89% | 104% | 105% | 101% | 
O=C(Nc1nc2ccc([N+](=O)[O-])cc2s1)Nc1ccccc1Cl | 18.1% |  | 81.8% | 14% | 22.8% | 39.1% | 16.8% | 46.9% | 47.1% | -0.208% (active) | 36.9% | 19.6% | 46.1% | 55.8% | 21.4% | 47.6% | 26.4% | 12.8%
CC1=NC2=NC(=O)/C(=C3/N=C(C)C=C(c4ccccc4)N3N)NN2C(c2ccccc2)=C1 | 116% | 111% | 101% | 96.7% | 98.8% | 70.1% | 108% | 116% | 108% | 102% | 111% | 108% | 108% | 93.6% | 102% | 110% | 98.4% | 
O=C1CC(=O)N2CSCN(C(c3ccccc3)c3nc4ncncc4[nH]3)C2=N1 (stereo not drawn) | 118% | 107% | 111% | 107% | 113% | 99.3% | 107% | 107% | 99.3% | 98.8% | 105% | 107% | 102% | 93.9% | 105% | 99.4% | 103% | 
CCO/C=N/C1=C(C#N)C(c2ccc(F)cc2)c2sc3c(CC)cccc3c2O1 (stereo not drawn) | 6.82% (active) |  | 29.2% | 60.4% | 64.4% | 23.5% | -17.4% (active) | 32.5% | 9.33% (active) | 42.7% | 27.7% | -12.9% (active) | 30.1% | 14.8% | 16.2% | 15.6% | 14.8% | 27.2%
